Common to all, as to assay: PBM; 200 nM protein, PBS
Holding throughout (details): dsDNA, one strand shown

The target in assay [1] is SHOX (Homo sapiens, UniProt O15266 103-189).
Assay [2] deals with HOXC10 (Homo sapiens, UniProt Q9NYD6 254-340).
The target in assay [3] is HOXD13 (Homo sapiens, UniProt P35453 263-343, T313R).
Assay [4] deals with SHOX (Homo sapiens, UniProt O15266 103-189, R173C).
In assay [5] the target is HOXD13 (Homo sapiens, UniProt P35453 263-343).
Assay [6] addresses HOXC10 (Homo sapiens, UniProt Q9NYD6 254-340, K271E).
Assay [7] concerns the target HOXD13 (Homo sapiens, UniProt P35453 263-343, T313A).
Assay [8] concerns the target HOXA2 (Homo sapiens, UniProt O43364 129-215, R185T).
In assay [9] the target is ALX3 (Homo sapiens, UniProt O95076 139-225, N203Q).
Chain of ALX3 (Homo sapiens, UniProt O95076 139-225, N203Q) (O95076 139-225 N203Q): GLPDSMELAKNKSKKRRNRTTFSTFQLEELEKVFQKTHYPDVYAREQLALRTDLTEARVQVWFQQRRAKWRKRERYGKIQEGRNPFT
Assay [10] deals with HOXA2 (Homo sapiens, UniProt O43364 129-215, R185K).
Chain of HOXA2 (Homo sapiens, UniProt O43364 129-215, R185K) (O43364 129-215 R185K): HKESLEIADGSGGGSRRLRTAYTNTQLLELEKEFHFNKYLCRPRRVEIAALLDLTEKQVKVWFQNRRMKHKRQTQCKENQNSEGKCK
The target of assay [11] is ALX3 (Homo sapiens, UniProt O95076 139-225).
Chain of ALX3 (Homo sapiens, UniProt O95076 139-225) (O95076 139-225): as the sequence (O95076 139-225 N203Q) above, with Q65N counted along it
Assay [12] concerns the target ALX3 (Homo sapiens, UniProt O95076 139-225, L168Q).
Assay [13] addresses ALX3 (Homo sapiens, UniProt O95076 139-225, L168V).
Assay [14] concerns the target HOXA2 (Homo sapiens, UniProt O43364 129-215, Y150S).
The target in assay [15] is ALX3 (Homo sapiens, UniProt O95076 139-225, N203S).
Chain of ALX3 (Homo sapiens, UniProt O95076 139-225, N203S) (O95076 139-225 N203S): as the sequence (O95076 139-225 N203Q) above, with Q65S counted along it
Assay [16] concerns the target HOXA2 (Homo sapiens, UniProt O43364 129-215).
Assay [17] has as its target PRRX1 (Homo sapiens, UniProt P54821 80-166, F113S).
Assay [18] has as its target PRRX1 (Homo sapiens, UniProt P54821 80-166).
The target of assay [19] is HOXA7 (Homo sapiens, UniProt P31268 116-202).
Chain of HOXA7 (Homo sapiens, UniProt P31268 116-202) (P31268 116-202): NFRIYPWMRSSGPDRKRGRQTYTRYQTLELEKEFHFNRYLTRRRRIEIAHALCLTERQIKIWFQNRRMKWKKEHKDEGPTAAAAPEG
The target of assay [20] is HOXA7 (Homo sapiens, UniProt P31268 116-202, W177C).
Chain of HOXA7 (Homo sapiens, UniProt P31268 116-202, W177C) (P31268 116-202 W177C): as the sequence (P31268 116-202) above, with W62C counted along it
Another assay concerns the target HOXC9 (Homo sapiens, UniProt P31274 178-260, R222W).

Chain of SHOX (Homo sapiens, UniProt O15266 103-189, R173C) (O15266 103-189 R173C): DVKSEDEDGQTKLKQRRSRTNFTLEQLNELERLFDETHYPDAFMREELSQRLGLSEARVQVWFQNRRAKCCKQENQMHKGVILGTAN
Chain of SHOX (Homo sapiens, UniProt O15266 103-189) (O15266 103-189): as the sequence (O15266 103-189 R173C) above, with C71R counted along it
Chain of HOXD13 (Homo sapiens, UniProt P35453 263-343, T313R) (P35453 263-343 T313R): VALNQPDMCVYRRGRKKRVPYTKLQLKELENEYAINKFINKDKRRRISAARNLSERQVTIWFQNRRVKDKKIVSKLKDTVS
Chain of ALX3 (Homo sapiens, UniProt O95076 139-225, L168Q) (O95076 139-225 L168Q): as the sequence (O95076 139-225 N203Q) above, with L30Q, Q65N counted along it
Chain of HOXA2 (Homo sapiens, UniProt O43364 129-215, R185T) (O43364 129-215 R185T): as the sequence (O43364 129-215 R185K) above, with K57T counted along it
Chain of HOXA2 (Homo sapiens, UniProt O43364 129-215, Y150S) (O43364 129-215 Y150S): as the sequence (O43364 129-215 R185K) above, with Y22S, K57R counted along it
Chain of ALX3 (Homo sapiens, UniProt O95076 139-225, L168V) (O95076 139-225 L168V): as the sequence (O95076 139-225 N203Q) above, with L30V, Q65N counted along it
Chain of HOXD13 (Homo sapiens, UniProt P35453 263-343) (P35453 263-343): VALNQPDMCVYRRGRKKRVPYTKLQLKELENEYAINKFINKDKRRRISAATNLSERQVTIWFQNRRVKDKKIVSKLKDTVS
Chain of HOXA2 (Homo sapiens, UniProt O43364 129-215) (O43364 129-215): as the sequence (O43364 129-215 R185K) above, with K57R counted along it
Chain of HOXD13 (Homo sapiens, UniProt P35453 263-343, T313A) (P35453 263-343 T313A): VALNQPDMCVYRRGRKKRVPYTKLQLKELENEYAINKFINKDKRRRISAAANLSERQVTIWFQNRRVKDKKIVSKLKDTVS
Chain of HOXC10 (Homo sapiens, UniProt Q9NYD6 254-340) (Q9NYD6 254-340): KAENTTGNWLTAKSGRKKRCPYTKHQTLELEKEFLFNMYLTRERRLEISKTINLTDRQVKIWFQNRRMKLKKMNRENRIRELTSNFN
Chain of PRRX1 (Homo sapiens, UniProt P54821 80-166, F113S) (P54821 80-166 F113S): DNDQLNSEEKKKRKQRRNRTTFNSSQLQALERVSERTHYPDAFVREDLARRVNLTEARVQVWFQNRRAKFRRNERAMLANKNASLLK
Chain of HOXC10 (Homo sapiens, UniProt Q9NYD6 254-340, K271E) (Q9NYD6 254-340 K271E): as the sequence (Q9NYD6 254-340) above, with K18E counted along it
Chain of PRRX1 (Homo sapiens, UniProt P54821 80-166) (P54821 80-166): as the sequence (P54821 80-166 F113S) above, with S34F counted along it
Chain of HOXC9 (P31274 178-260 R222W): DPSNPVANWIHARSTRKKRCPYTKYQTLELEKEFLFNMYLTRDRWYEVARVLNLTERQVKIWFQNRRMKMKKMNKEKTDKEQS

On to CCCTTCGA, for which the binding signal in the assay with SHOX [1] is 6.95 upbm affinity estimate (log intensity, higher = more binding, comparable within an allelic series); with HOXC10 [2], 10 upbm affinity estimate (log intensity, higher = more binding, comparable within an allelic series); with HOXD13 [3], 9.49 upbm affinity estimate (log intensity, higher = more binding, comparable within an allelic series); in the assay with SHOX [4], 7.13 upbm affinity estimate (log intensity, higher = more binding, comparable within an allelic series); in the assay with HOXD13 [5], 9.43 upbm affinity estimate (log intensity, higher = more binding, comparable within an allelic series); with HOXC10 [6] it was 10.1 upbm affinity estimate (log intensity, higher = more binding, comparable within an allelic series). Moreover, in the assay with HOXD13 [7], the binding signal was 9.48 upbm affinity estimate (log intensity, higher = more binding, comparable within an allelic series).

For the sequence CGCCGGCG, the binding signal with SHOX [1] is 7.07 upbm affinity estimate (log intensity, higher = more binding, comparable within an allelic series); in the assay with HOXA2 [8] it was 7.18 upbm affinity estimate (log intensity, higher = more binding, comparable within an allelic series); with ALX3 [9] it was 7.92 upbm affinity estimate (log intensity, higher = more binding, comparable within an allelic series); in the assay with SHOX [4], 7.15 upbm affinity estimate (log intensity, higher = more binding, comparable within an allelic series); with HOXA2 [10] it was 10.2 upbm affinity estimate (log intensity, higher = more binding, comparable within an allelic series); with ALX3 [11], 7.79 upbm affinity estimate (log intensity, higher = more binding, comparable within an allelic series). Besides, the binding signal with ALX3 [12] was 7.73 upbm affinity estimate (log intensity, higher = more binding, comparable within an allelic series); in the assay with ALX3 [13], 7.68 upbm affinity estimate (log intensity, higher = more binding, comparable within an allelic series); with HOXA2 [14], 10.3 upbm affinity estimate (log intensity, higher = more binding, comparable within an allelic series); with ALX3 [15], 8.03 upbm affinity estimate (log intensity, higher = more binding, comparable within an allelic series); with HOXA2 [16], 7.22 upbm affinity estimate (log intensity, higher = more binding, comparable within an allelic series).

Regarding GGAGGGAA, the binding signal with SHOX [1] was 7.13 upbm affinity estimate (log intensity, higher = more binding, comparable within an allelic series); with PRRX1 [17] it was 9.41 upbm affinity estimate (log intensity, higher = more binding, comparable within an allelic series); with SHOX [4], 7.16 upbm affinity estimate (log intensity, higher = more binding, comparable within an allelic series); with PRRX1 [18], 9.45 upbm affinity estimate (log intensity, higher = more binding, comparable within an allelic series).

Consider CGCCCGAC, for which the binding signal in the assay with SHOX [1] was 7.09 upbm affinity estimate (log intensity, higher = more binding, comparable within an allelic series); with HOXA2 [8], 7.5 upbm affinity estimate (log intensity, higher = more binding, comparable within an allelic series); with SHOX [4], 7.2 upbm affinity estimate (log intensity, higher = more binding, comparable within an allelic series); in the assay with HOXA2 [10] it was 10.3 upbm affinity estimate (log intensity, higher = more binding, comparable within an allelic series); with HOXA2 [14], 10.6 upbm affinity estimate (log intensity, higher = more binding, comparable within an allelic series); with HOXA2 [16], 7.16 upbm affinity estimate (log intensity, higher = more binding, comparable within an allelic series).

Take TAACAATA: the binding signal was 8.71 upbm affinity estimate (log intensity, higher = more binding, comparable within an allelic series) with SHOX [1]; 9.77 upbm affinity estimate (log intensity, higher = more binding, comparable within an allelic series) with HOXA7 [19]; 8.92 upbm affinity estimate (log intensity, higher = more binding, comparable within an allelic series) with HOXA7 [20].

Take AGCTGTCC: the binding signal with SHOX [1] was 7.1 upbm affinity estimate (log intensity, higher = more binding, comparable within an allelic series); with SHOX [4], 7.23 upbm affinity estimate (log intensity, higher = more binding, comparable within an allelic series).

Consider GCCTATTA, for which the binding signal is 10.8 upbm affinity estimate (log intensity, higher = more binding, comparable within an allelic series) with SHOX [1] and 8.45 upbm affinity estimate (log intensity, higher = more binding, comparable within an allelic series) with SHOX [4].

For the sequence ACCTGAGG, the binding signal was 7.18 upbm affinity estimate (log intensity, higher = more binding, comparable within an allelic series) in the assay with SHOX [1] and 7.27 upbm affinity estimate (log intensity, higher = more binding, comparable within an allelic series) with SHOX [4].

As to CCTCGGAG, the binding signal with SHOX [1] was 7.14 upbm affinity estimate (log intensity, higher = more binding, comparable within an allelic series); in the assay with SHOX [4] it was 7.17 upbm affinity estimate (log intensity, higher = more binding, comparable within an allelic series).

On to GCATTACC, for which the binding signal is 8.63 upbm affinity estimate (log intensity, higher = more binding, comparable within an allelic series) in the assay with SHOX [1] and 7.62 upbm affinity estimate (log intensity, higher = more binding, comparable within an allelic series) with SHOX [4].

For the sequence CCGGGCGA, the binding signal in the assay with SHOX [1] is 7.31 upbm affinity estimate (log intensity, higher = more binding, comparable within an allelic series); with SHOX [4], 7.22 upbm affinity estimate (log intensity, higher = more binding, comparable within an allelic series).

For CCTGGGGC, the binding signal is 7.08 upbm affinity estimate (log intensity, higher = more binding, comparable within an allelic series) in the assay with SHOX [1]; 7.67 upbm affinity estimate (log intensity, higher = more binding, comparable within an allelic series) in the assay with ALX3 [9]; 7.09 upbm affinity estimate (log intensity, higher = more binding, comparable within an allelic series) with SHOX [4]; 7.69 upbm affinity estimate (log intensity, higher = more binding, comparable within an allelic series) with ALX3 [11]; 7.69 upbm affinity estimate (log intensity, higher = more binding, comparable within an allelic series) in the assay with ALX3 [12]; 7.65 upbm affinity estimate (log intensity, higher = more binding, comparable within an allelic series) with ALX3 [13]. The binding signal with ALX3 [15] is 7.61 upbm affinity estimate (log intensity, higher = more binding, comparable within an allelic series).

Regarding CCTGAGAG, the binding signal with SHOX [1] was 7.19 upbm affinity estimate (log intensity, higher = more binding, comparable within an allelic series); with SHOX [4], 7.25 upbm affinity estimate (log intensity, higher = more binding, comparable within an allelic series).

Consider GACAGCCC, for which the binding signal with SHOX [1] was 7.16 upbm affinity estimate (log intensity, higher = more binding, comparable within an allelic series); with SHOX [4] it was 7.16 upbm affinity estimate (log intensity, higher = more binding, comparable within an allelic series).

As for CTTGGCCC, the binding signal in the assay with SHOX [1] is 7.14 upbm affinity estimate (log intensity, higher = more binding, comparable within an allelic series); with SHOX [4], 7.2 upbm affinity estimate (log intensity, higher = more binding, comparable within an allelic series).

For the sequence GCGTTAAA, the binding signal was 8.14 upbm affinity estimate (log intensity, higher = more binding, comparable within an allelic series) in the assay with SHOX [1] and 7.56 upbm affinity estimate (log intensity, higher = more binding, comparable within an allelic series) in the assay with SHOX [4].

For the sequence ATATTAAA, the binding signal is 9.92 upbm affinity estimate (log intensity, higher = more binding, comparable within an allelic series) with SHOX [1]; 8.59 upbm affinity estimate (log intensity, higher = more binding, comparable within an allelic series) in the assay with ALX3 [9]; 10.7 upbm affinity estimate (log intensity, higher = more binding, comparable within an allelic series) in the assay with HOXD13 [3]; 11.1 upbm affinity estimate (log intensity, higher = more binding, comparable within an allelic series) with HOXC9; 8.68 upbm affinity estimate (log intensity, higher = more binding, comparable within an allelic series) with ALX3 [15].

On to GCGGCGGA, for which the binding signal with SHOX [1] is 7.1 upbm affinity estimate (log intensity, higher = more binding, comparable within an allelic series); in the assay with SHOX [4] it was 7.11 upbm affinity estimate (log intensity, higher = more binding, comparable within an allelic series).

In the case of CCCAGCGC, the binding signal with SHOX [1] was 7.21 upbm affinity estimate (log intensity, higher = more binding, comparable within an allelic series); with HOXD13 [3], 9.41 upbm affinity estimate (log intensity, higher = more binding, comparable within an allelic series); with SHOX [4], 7.13 upbm affinity estimate (log intensity, higher = more binding, comparable within an allelic series); with HOXD13 [5], 9.38 upbm affinity estimate (log intensity, higher = more binding, comparable within an allelic series); with HOXD13 [7], 9.56 upbm affinity estimate (log intensity, higher = more binding, comparable within an allelic series).

In the case of CCGGCGTC, the binding signal in the assay with SHOX [1] was 7.01 upbm affinity estimate (log intensity, higher = more binding, comparable within an allelic series); in the assay with SHOX [4] it was 7.17 upbm affinity estimate (log intensity, higher = more binding, comparable within an allelic series).

Values taken from publication PMC11006913.
